Source: PubChem BioAssay (EPA / NIEHS)
Records with an inconclusive call do not appear. The source made the active and inactive calls. The calls were made as follows: active = hit-call score of the fitted dose curve at least 0.9, where 1 is the maximum; inconclusive = response in the unintended direction; inactive = score below 0.9.

molecular target: Nuclear receptor subfamily 1 group I member 3 (Homo sapiens) (UniProt Q14994); experiment: ATG_CAR_TRANS: Attagene TRANS-FACTORIAL HepG2 Assay for human Constitutive Androstane Receptor (CAR) (AID 2282969); conditions: HepG2 Attagene TRANS-FACTORIAL CAR reporter;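 also: activators raise reporter mRNA above DMSO so AC50 marks induction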
Experimental: ATG_TRANS is a cell-based, multiplexed-readout assay that uses HepG2, a human liver cell line, with measurements taken at 24 hours after chemical dosing in a 24-well plate.ATG_CAR_TRANS is one of 30 assay component(s) measured or calculated from the ATG_TRANS assay. It is designed to make measurements of mRNA induction, a form of inducible reporter, as detected with fluorescence intensity signals by Reverse transcription polymerase chain reaction (RT-PCR) and Capillary electrophoresis technology.Data from the assay component ATG_CAR_TRANS was analyzed into 1 assay endpoint. This assay endpoint, ATG_CAR_TRANS, was analyzed in the positive analysis fitting direction relative to DMSO as the negative control and baseline of activity. Using a type of inducible reporter, measures of mRNA for gain-of-signal activity can be used to understand the reporter gene at the transcription factor-level as they relate to the gene NR1I3. Furthermore, this assay endpoint can be referred to as a primary readout, because this assay has produced multiple assay endpoints where this one serves a reporter gene function. To generalize the intended target to other relatable targets, this assay endpoint is annotated to the nuclear receptor intended target family, where the subfamily is non-steroidal.
Human liver HepG2 cells are transiently transfected with multiple reporter transcription units (MRTUs) in 6-well plates using FuGene 6 reagent (Roche; 3 ml FuGene/1 mg DNA). The MRTU constructs are regulated by a cis-regulating element (promoter). […] A major difference between the CIS and TRANS system is that in CIS activities of endogenous TFs are measured, whereas the TRANS assay evaluates changes in activities of exogenous, chimeric NR-Gal4 proteins. […] At the end of 24 hour incubation, total RNA was isolated using TriZol reagent (Invitrogen). The isolated RNA is then reverse-transcribed using oligo(dT) primer and Mo-MLV reverse transcriptase (Invitrogen) with DNAse I (Ambion) treatment for 30 min. The one-tenth of the produced cDNA was amplified by PCR using Taq DNA polymerase (Invitrogen) and two reporter sequence-specific primers. The PCR products were fluorescently labeled by primer extension with 6-arboxyfluorescein (6-FAM) 5'-labeled reporter sequence-specific primer (2 min at 95 C, 20 s at 68 C and 10 min at 72 C) and these products were digested with 5U of HpaI (New England Biolabs) for 2h at 37 C. The fragments were purified using Qiaquick PCR columns (Qiagen), analyzed on an ABI 3130xL genetic analyzer (Applied Biosystems) with peak positions identified by using a set of X-rhodamine (ROX)-labeled MapMarker1000 molecular weight standards (BioVentures). The raw capillary electrophoresis data was processed using Attagraph software (Attagene).

Chain of Nuclear receptor subfamily 1 group I member 3 (Homo sapiens) (Q14994 whole entry, looked up): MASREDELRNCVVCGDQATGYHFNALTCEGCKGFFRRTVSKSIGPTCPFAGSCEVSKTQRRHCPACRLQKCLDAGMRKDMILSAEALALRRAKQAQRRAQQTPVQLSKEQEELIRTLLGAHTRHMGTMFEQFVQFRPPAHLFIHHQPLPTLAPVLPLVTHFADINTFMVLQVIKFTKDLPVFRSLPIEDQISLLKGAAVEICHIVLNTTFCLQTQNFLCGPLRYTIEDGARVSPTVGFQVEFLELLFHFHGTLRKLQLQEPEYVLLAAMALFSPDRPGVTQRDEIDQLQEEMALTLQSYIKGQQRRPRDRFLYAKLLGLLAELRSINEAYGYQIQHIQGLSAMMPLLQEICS

outcome, inactive:
CCCCCCCC(=O)OCCCCCC
O=[N+]([O-])c1ccc(O)cc1C(F)(F)F
CCCCCCOC(=O)CCC
ON=C1CCCCC1
O=C(O)CCCCCCCCC(=O)O
O=c1c(O)c(-c2ccc(O)cc2)oc2cc(O)cc(O)c12
CN(C)C(=S)SC(=S)N(C)C
CCCCCCCCCCCCCCN(CCO)CCO
CCOc1ccc(N=Nc2ccc(C=Cc3ccc(N=Nc4ccc(OCC)cc4)cc3S(=O)(=O)O)c(S(=O)(=O)O)c2)cc1
Nc1ccc2c(O)cc(S(=O)(=O)O)cc2c1
ClC(c1ccccc1)(c1ccccc1)c1ccccc1
N[C@@H](Cc1cc(I)c(Oc2cc(I)c(O)c(I)c2)c(I)c1)C(=O)O
CCCCC(CC)COC(C)=O (stereo not given)
C=C(C)CNCC
CC(=O)NCCO
CCCCCCCCCCCCN1CCCCCC1=O
CSCCC=O
O=C(Nc1ccc2c(O)c(N=Nc3ccc(N=Nc4ccc(S(=O)(=O)O)cc4)cc3)c(S(=O)(=O)O)cc2c1)c1ccccc1
c1ccc(CN(Cc2ccccc2)Cc2ccccc2)cc1
CN(C)c1cccc(O)c1
CS(=O)(=O)c1ccc(C2=C(c3ccccc3)C(=O)OC2)cc1
C=Cc1ccc(C)cc1
CCCCCCCC/C=C\CCCCCCCC(=O)OCC
CCOC(=O)COC(=O)c1cc(Oc2ccc(C(F)(F)F)cc2Cl)ccc1[N+](=O)[O-]
FC(F)(F)COCC(F)(F)F
CC(Oc1cc(Cl)ccc1Cl)C(=O)O (stereo not given)
CCCC[P+](CCCC)(CCCC)CCCC
COC(=O)c1ccc(OC)cc1
C#CC(C)N(C)C(=O)Nc1ccc(Cl)cc1 (stereo not given)
CCC(=O)O[C@@H]1C[C@H]2CC[C@]1(C)C2(C)C
CN(C)CCOC(C)(c1ccccc1)c1ccccn1 (stereo not given)
O=C(c1ccccc1)C(O)c1ccccc1 (stereo not given)
C1CCOC1
C=CCCC(=O)/C=C/C1C(C)=CCCC1(C)C (stereo not given)
C=C[Si]1(C)O[Si](C)(C=C)O[Si](C)(C=C)O[Si](C)(C=C)O1 (stereo not given)
CC(=O)O[C@@H]1CC2CCC1(C)C2(C)C (stereo not given in full)
N#Cc1cscn1
CCN(CCC#N)c1ccc(N=Nc2ccc([N+](=O)[O-])cc2)cc1
COc1ccc(OC)c(N=Nc2c(O)ccc3ccccc23)c1
C/C=C(\C)C(=O)OCCc1ccccc1
